Shown are actives, neighbours in structure and some others; about 2.3% of the full set was active somewhere.
Tau FP inhib = qHTS for Inhibitors of Tau Fibril Formation, Fluorescence Polarization; Microtubule-associated protein tau (Homo sapiens), P10636; K18 P301L tau heparin fibrillization, Alexa594 FP, 6 h; Potency, µM (series often up to 57.7 µM), actives largely listed as inhibitors; 280,000 compounds, 0.39% hits; AID 1468, 2008; further: nearly all actives have a fitted effect of over 55% in size
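Quantitative HTS format: compounds meet 15 uM recombinant K18 P301L tau and Alexa 594-tau tracer in 100 mM sodium acetate pH 7; 20 uM heparin triggers fibrillization at 37 C over 6 hr; FP gives the signal.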
Tau fluor cs = Counterscreen qHTS for Inhibitors of Tau Fibril Formation, Fluorescence Polarization; Potency, µM (top dose mostly 57.7 µM); AID 1463, 2008; tau K18 P301L Alexa594 fluorescence, heparin fibrillization; 280,000 compounds, 0.93% hits; further: nearly all actives have a fitted effect of over 55% in size
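Human tau K18 P301L (15 uM unlabeled, 0.24 uM Alexa 594-labeled) in 100 mM sodium acetate pH 7 with 20 uM heparin, 6 hr at 37 C. ThT 30 uM added, 1 hr ambient; Alexa 594 FP and total fluorescence read at 555/632 nm.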
FBPA coupling cs = qHTS Assay for Inhibitors of Fructose-1,6-bisphosphate Aldolase from Giardia Lamblia: Coupling assay counterscreen. AID 2472, 2010. 290,000 compounds, 0.67% hits. activity change, negative = inhibition, % at 58.2 µM, hits read low. coupling enzyme system counterscreen, AmpLite Red fluorescence; in the data active means activity change below about -30%
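Counterscreen of the coupled detection system alone, without aldolase: glyceraldehyde-3-phosphate coupling enzymes plus AmpLite Red readout. Compounds at 57.5 uM final, 10 min RT preincubation, 20 min RT reaction, fluorescence 525/598 nm.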
Tau ThT inhib = qHTS for Inhibitors of Tau Fibril Formation, Thioflavin T Binding; Microtubule-associated protein tau (Homo sapiens), P10636; recombinant tau K18 P301L (four-repeat tau fragment), heparin-induced fibrillization, ThT fluorescence; Potency, µM (top dose mostly 57.4 µM), hits mostly inhibitors; 270,000 compounds, 2.1% hits; AID 1460, 2008; further: nearly all actives have a fitted effect of over 55% in size
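Aggregation was driven by heparin (20 uM final) acting on recombinant tau […] bearing P301L in 100 mM sodium acetate pH 7; fibrils were detected with Thioflavin T.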
USP1-UAF1 inh = Inhibitors of USP1/UAF1: Primary Screen. recombinant USP1/UAF1, Ub-Rhodamine cleavage fluorescence. 390,000 compounds, 0.23% hits. Potency, µM (titrated, usually from 57.1 µM), most hits filed as inhibitors. AID 743255, 2014; further: nearly all actives have a fitted effect of over 60% in size
Target sequence (O94782 whole entry, looked up): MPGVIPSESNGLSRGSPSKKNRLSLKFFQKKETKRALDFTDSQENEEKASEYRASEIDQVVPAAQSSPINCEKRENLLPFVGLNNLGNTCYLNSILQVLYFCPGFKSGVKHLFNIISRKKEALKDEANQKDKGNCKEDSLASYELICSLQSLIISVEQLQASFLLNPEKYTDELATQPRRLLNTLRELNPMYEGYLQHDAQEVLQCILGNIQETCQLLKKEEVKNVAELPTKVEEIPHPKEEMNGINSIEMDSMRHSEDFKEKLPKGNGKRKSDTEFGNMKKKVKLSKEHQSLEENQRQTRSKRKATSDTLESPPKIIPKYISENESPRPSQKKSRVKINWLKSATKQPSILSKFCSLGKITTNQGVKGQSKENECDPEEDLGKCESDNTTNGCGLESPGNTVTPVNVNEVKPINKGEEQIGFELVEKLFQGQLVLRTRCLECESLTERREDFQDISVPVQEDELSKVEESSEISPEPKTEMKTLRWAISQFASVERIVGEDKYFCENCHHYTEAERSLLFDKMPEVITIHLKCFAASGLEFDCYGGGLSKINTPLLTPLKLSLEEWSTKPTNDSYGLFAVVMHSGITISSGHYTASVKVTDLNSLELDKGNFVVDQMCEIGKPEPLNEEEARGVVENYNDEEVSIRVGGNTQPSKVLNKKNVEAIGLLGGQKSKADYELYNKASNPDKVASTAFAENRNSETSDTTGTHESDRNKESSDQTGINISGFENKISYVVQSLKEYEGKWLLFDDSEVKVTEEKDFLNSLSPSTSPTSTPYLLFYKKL
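In this screen, compounds sit with the deubiquitinase complex (1nM) for 15 min at room temperature before Ub-Rho is added at 150nM final. Fluorescence rise is then followed for 6 reads every 60 seconds.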
Numbers stand for hits; – = inactive; ? = inconclusive; · = not tested or not shown; ! = not active in a repeat; [ ] = dose if it differs, or a comment. Unless noted, the call rests on the fitted dose curve; in most records, active means well fitted curve in the direction sought with a large enough effect; inconclusive means small, poorly fitted or top-dose-only effect, or another doubt; inactive means no such curve, though single readings can be large; an effect the other way counts as inactive or inconclusive.

SMILES	Tau FP inhib	Tau fluor cs	FBPA coupling cs	Tau ThT inhib	USP1-UAF1 inh
CCn1c2ccccc2c2cc(/C=N/NC(=O)c3ccc(O)cc3)ccc21	?	10µM[quencher]	–	?	–
Cc1ccc(-c2cc(C(=O)N/N=C/c3c[nH]c4ccccc34)[nH]n2)cc1	?	16µM[quencher]	–	?	–
Cc1cccc(NCCC(=O)c2ccc([N+](=O)[O-])cc2)c1C	–	8.91µM[quencher]	–	?	–
Cc1noc(C)c1S(=O)(=O)Nc1ccccc1Oc1ccccc1	–	–	–	–	–
Cc1ccc(NC(=O)C2CCCN(c3ncnc4c3nc3n4CCCCC3)C2)cc1F (centres undefined)	–	–	·	–	–
COc1ccc(NC2C=CS(=O)(=O)C2)c(OC)c1 (centres undefined)	–	–	-41	?	–
Cc1ccn2c(NC3CCCC3)c(-c3ccsc3)nc2c1	–	?	–	?	–
CCOC(=O)CSc1c(-c2ccc(Cl)cc2)[nH]c2ccccc12	?	11µM[quencher]	–	–	?
CCCc1ccc(OCC(=O)Nc2scc(-c3cccs3)c2C(=O)OC)cc1	?	–	·	22µM	–
COc1ccc(C2NC3=C(CCCC3)C(C#N)(C#N)C2(C#N)C#N)cc1 (centres undefined)	?	?	–	25µM	·
CCCCOc1ccc(N(CC(=O)NCCOC)C(=O)CCC(=O)Nc2ccccn2)cc1	·	·	–	·	–
CC(C)n1c(O)c(/C=C2\C=Nc3ccccc32)sc1=Nc1ccccc1	–	?	–	–	–
CCOC(=O)/C(=C/C1=CC(=C/N(C)C)/C(=O)O1)C(C)=O	–	–	–	?	31.6µM
Nc1c2c(nc3ccc(Br)cc13)N(C1CCCCC1)CC2	–	?	–	?	·
CNc1ccc(Br)cc(C(=O)/C=C/c2ccc(OC)cc2)c1=O	?	?	–	14µM	?
COc1ccc2c(c1)-c1nc(/N=C/c3c(O)ccc4ccccc34)sc1CC2	?	?	-38	22µM	–
Oc1ccc(Nc2nc(-c3ccc(Cl)cc3)cs2)cc1	?	7.9µM[quencher]	–	4µM	·
CN(C1=C(NC(=O)c2ccc(Cl)cc2)C(=O)c2ccccc2C1=O)c1ccccc1	–	–	-55	–	–
O=[N+]([O-])c1cc(Cl)c2cccnc2c1O	–	–	–	10µM	–
Cc1cc(C)c(OCC(=O)NCC(C)(C)N2CCOCC2)c(C)c1	·	·	·	·	–
COc1ccccc1NS(=O)(=O)c1ccc(NC(=O)N2CCCCC2)cc1	·	·	·	·	–
CSc1nc(O)c(C(c2cccc([N+](=O)[O-])c2)c2c(O)nc(SC)[nH]c2=O)c(=O)[nH]1	?	–	–	11µM	–
COc1ccc(-c2nc3scc(CCNS(=O)(=O)c4ccc5c(c4)OCCO5)n3n2)cc1OC	–	–	·	–	–
CCOC(=O)c1ccc(N/C=C\C(=O)c2cccc(OC)c2)cc1	–	–	–	?	–
CNc1ncnc2c1ncn2[C@H]1C[C@H](O)[C@@H](CO)O1	–	–	·	–	·
SMILES	Tau FP inhib	Tau fluor cs	FBPA coupling cs	Tau ThT inhib	USP1-UAF1 inh
COc1ccc(-c2[nH]c3ccccc3c2SCCNC(=O)c2ccccc2)cc1	–	–	–	–	–
COc1ccc(CCNC2CC(=O)N(CCc3ccccc3)C2=O)cc1 (centres undefined)	–	–	–	–	–
O=C(C1CCCCC1)N1CCC(c2nc3c(nnn3Cc3ccccc3Cl)c(=O)[nH]2)CC1	·	·	·	·	–
Cc1nc(N)sc1-c1csc(NCc2ccccc2)n1	?	?	–	20µM	–
O=C(CSc1ccc(-c2ccncc2)nn1)c1ccccc1	–	–	–	–	–
CCCC[n+]1ccn(-c2nc3ccccc3nc2[N-]S(=O)(=O)c2ccc(Cl)cc2)c1	–	–	–	·	–
Cc1noc(C)c1C(=O)N1CCC2(CC1)CN(c1cccc(-c3ccccc3)c1)C2	·	·	–	·	·
COC(=O)c1c(-c2cccs2)csc1NC(=O)COc1ccc(C(C)C)cc1	?	–	·	28µM	–
Nc1c(O)ccc2c1C(=O)c1ccccc1C2=O	?	?	–	14.1µM	–
CCOc1cc(/C=C2\CCC/C(=C\c3cc(Cl)c(O)c(OCC)c3)C2=O)cc(Cl)c1O	?	?	–	8.9µM	–
COc1ccc(-c2n[nH]c(C)c2-c2cnn(-c3ccccc3)c2)c(O)c1C	?	12.6µM[quencher]	–	?	–
Fc1ccc(/C=N/NC2=Nc3cccc4cccc2c34)cc1	–	?	–	2.2µM	–
Nc1nc(Nc2ccccc2)nc(NCc2ccco2)c1[N+](=O)[O-]	?	13µM[quencher]	–	?	–
CCc1cccc(C)c1NC(=O)Cn1c(=O)n(-c2cccc(C)c2)c(=O)c2c1c1cc(C)ccc1n2C	?	–	·	–	–
CC1=C/C(=C/N(C)c2ccccc2)C(=O)S1	?	–	–	20µM	–
N#CC1=C(N)SC(N)=C(C#N)C1c1ccoc1	?	?	-38.9	22.4µM	·
NC(=O)Nc1ccc(Nc2ccccc2)cc1	–	?	–	?	–
CN1C/C(=C\c2ccc(N3CCOCC3)cc2)C(=O)/C(=C/c2ccc(N3CCOCC3)cc2)C1	–	–	–	0.63µM	?
CC(C)(C)C(=O)/C=c1\s/c(=C\c2ccc(-c3ccc([N+](=O)[O-])cc3)o2)c(=O)n1CC(=O)NC(N)=O	–	?	–	?	7.94µM
COc1ccc(/C=C(/C#N)c2nc(-c3ccc(Br)cc3)cs2)cc1	?	–	·	?	–
COCCNC(=O)c1cccc(OC2CCN(Cc3cccc(SC)c3)CC2)c1	·	·	–	·	–
CN(C1=C(N2CCOCC2)C(=O)c2ccccc2C1=O)c1ccccc1	–	?	-40	?	–
CCOc1ccccc1/C=N/NC(=O)c1c(C)nc2ccc(Br)cn12	·	·	-44.6	·	–
Cc1ccc2nsnc2c1NC(=S)NC(=O)c1ccco1	–	–	-45	–	–
O=C(CSc1nnc2c3ccccc3c3ccccc3c2n1)Nc1ccccc1	–	–	-43.8	?	·
Cc1ccc(NC(=O)N2CC3CCCN3c3ccccc32)c(C)c1 (centres undefined)	–	–	·	?	–
